According to PubChem BioAssay (NCI):
This is part of a sample that, as a whole, favours compounds with a hit. Of some 83,000 tested, about 20% had one in any assay.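 Method: cells in 96-well plates; compound added at one concentration; 48 h incubation; percent growth measured; values under 10 scored active.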 Unmarked numbers belong to inactive results. Active and inactive are the calls of the source.

Each compound was assayed on A498 renal (assay: NCI-60 one-dose screen, 48 h (100 = growth as untreated, 0 = no growth, -100 = all killed)). Settings: 1 µM.
Protocol: Growth inhibition of the A498 human tumor cell line is measured as a screen for anti-cancer activity. Cells are grown in 96 well plates and exposed to the test compound for 48 hours. Compounds are tested at a single concentration, which is 10^-5 M for most compounds. The reported endpoint is percent growth (GI% or GIPRCNT), where numbers from 0 - 100% represent growth inhibition, and numbers from -100% - 0 represent cell death. For example, a value of 40 represents 60% growth inhibition. A value of 0 means no net growth occurred over the course of the experiment. A value of -40 indicates 40% of cells at the beginning of the experiment died by the end of the experiment. A value of -100 means all cells are dead at the end of the experiment.
NCI-60 Human Tumor Cell Lines Screen was performed using the standard one-dose NCI protocol, which is described in more detail at https://dtp.cancer.gov/discovery_development/nci-60/default.htm.
Compounds with GIPRCNT values below 10 were considered active. Activity score was based on GIPRCNT using the following formula: […]
Score is 0 for GIPRCNT values of 100 or above, 50 for GIPRCNT values of 0, and 100 for GIPRCNT values of -100.

SMILES	growth
CC/C(=C(\c1ccc(O)cc1)c1ccc(OCCN(C)C(=O)COCCNC(=O)Cc2ccc3c(c2)CN([C@@H]2CCC(=O)NC2=O)C3=O)cc1)c1ccccc1	117%

Same assay, conditions: 10 µM

SMILES	growth
CC/C(=C(\c1ccc(O)cc1)c1ccc(OCCN(C)C(=O)COCCNC(=O)Cc2ccc3c(c2)CN([C@@H]2CCC(=O)NC2=O)C3=O)cc1)c1ccccc1	98.2%

Same assay, conditions: 10 µM unless noted

SMILES	growth
Cc1[nH]nc2ccc3nc(-c4cn[nH]c4C(F)(F)F)c4c(c3c12)CCCC4	-61.1% (active)
O=C1CCC(N2C(=O)c3cccc(NCCCCCC(=O)N4CCN(c5ccc6nc7c(nc6c5C(F)(F)F)C(=O)c5ncccc5C7=O)CC4)c3C2=O)C(=O)N1 (stereo not given)	-80.7% (active)
CC[C@]12C=CCN3CC[C@]4(C(=C(C(=O)OC)C1)Nc1cc(OC)c([C@@H]5[C@H]6O[C@H]6[C@@]6(CC)CC(C(=O)OC)=C7Nc8cc(O)ccc8[C@@]78CCN5[C@@H]68)cc14)[C@@H]32	59%
O=C1/C(=C/c2cccc3c2OCO3)Cc2c(F)cc(Br)cc21	152%
C/C(=N\Nc1ccc(C(=O)O)cc1)c1cnn(-c2cc(=O)[nH]c3ccc(C)cc23)c1C	108%
COc1cc(/C=C/C(=O)c2cnn(-c3cc(=O)[nH]c4ccc(C)cc34)c2C)cc(OC)c1OC	8.36% (active)
Nc1cc(-c2c[nH]c3ccc(F)cc23)nc2cc(-c3c[nH]c4ccccc34)nn12	21.8%
N#Cc1cc(-c2ccc3ncnc(N4CCc5cc(F)c(Cl)cc54)c3c2)cnc1N	-0.0443% (active)
Nc1nnc(-c2cncc(Br)c2)c(-c2c[nH]c3ccc(Cl)cc23)n1	112%
COc1c2c(c(Br)c3c1C(CCc1ccccc1)N(C)CC3)OCO2 (stereo not given)	82%
COc1ccc(NC2=C(I)C(=O)C(C)=C(C)C2=O)cc1	113%
FC(F)(F)c1cc2c(Cl)ncnc2n1CCN1CCOCC1	116%
COc1cc(CNC(=O)C[C@H](C)CCC=C(C)C)ccc1OCc1cn(-c2ccccc2Cl)nn1	107%
Cn1cc(-c2cc(N)n3nc(-c4c[nH]c5ccccc45)cc3n2)c2cc(Br)ccc21	-92.5% (active)
Cc1ccc(C(=O)Nc2cc(-n3cnc(F)c3)cc(C(F)(F)F)c2)cc1C#Cc1cnc2cccnn12	103%
COc1ccc(N=Nc2c(N)nn3c(N)c(C#N)c(-c4ccccc4)nc23)cc1	113%
CCOc1ccc(-c2cc(-c3cc(C(C)C)c(O)cc3C)nn2-c2ccc(S(N)(=O)=O)cc2)cc1	98.3%
Cc1cccc(/C=C/c2ccc(NC(=S)NCCCCN(C)C)cc2)c1	-83.7% (active)
Cn1cc(-c2cc(N)n3nc(-c4c[nH]c5ccc(Cl)cc45)cc3n2)c2cccnc21	-79.7% (active)

SMILES	growth
O=C(NNC(=O)c1ccc(OCc2nc3ccc(Cl)cc3[nH]2)cc1)Nc1ccc(Cl)c(Cl)c1	182%
O=C(Nc1ccc(S(=O)(=O)N2CCCCC2)cc1)C(Cl)Cl	111%
COC(=O)c1cc(C(=O)CBr)n2c1ccc1c3ccccc3ccc12	101%
CCN1C(=O)N(CC)C2NNC(Sc3c(C(=O)O)c4ccccc4n(CC(C)C)c3=O)=NC21 (stereo not given)	133%
CN(C)c1nc(NCCNS(=O)(=O)c2ccc(C3=Nc4c(N)nc(N)nc4NC(c4ccc(Cl)cc4)C3)cc2)nc(N2CCOCC2)n1 (stereo not given)	108%
COc1cc(/C=C/C(=O)c2cnn(-c3cc(=O)[nH]c4ccc(Cl)cc34)c2C)cc(OC)c1OC	-21.5% (active)
C=CCn1c(O)c(N=Nc2nc(-c3cc4ccccc4oc3=O)cs2)c2ccccc21	137%
Nc1nnc(-c2cncc(Br)c2)c(-c2c[nH]c3ccc(Br)cc23)n1	92.7%
O=C(NNC(=S)NC(=O)c1ccccc1)c1ccc(OCc2nc3ccc(Cl)cc3[nH]2)cc1	-55% (active)
COc1ccc2c(c1)C(Sc1ccc(F)cc1)c1c(nc(N)c(C#N)c1N)O2 (stereo not given)	101%
Cc1cn(-c2cc(NC(=O)c3ccc(C)c(-n4cc(-c5cnc6cccnn56)nn4)c3)cc(C(F)(F)F)c2)cn1	185%
C#CCN(C)CCCOc1ccc(N(CC)C(=O)c2cc(C(C)C)c(O)cc2O)cc1Cl	21.6%
FC(F)(F)c1cc2c(Cl)ncnc2n1CCN1CCCCC1	113%
O=C(NN1C(=O)/C(=C/C=C/c2ccc([N+](=O)[O-])o2)SC1=S)c1ccncc1	18.9%
CN(C)c1ccc(/C=C/c2n(Cc3ccc4ccccc4c3)c3ccccc3[n+]2Cc2ccc3ccccc3c2)cc1	-82.1% (active)
CCN1C(=O)N(CC)C2NNC(Sc3c(C(=O)O)c4ccccc4n(CCC(C)C)c3=O)=NC21 (stereo not given)	76.4%
O=C(Nc1ccc(Cl)c(C(F)(F)F)c1)N1CCN(c2cc(-c3cn(-c4ccccc4)nc3-c3cccc(O)c3)ccn2)CC1	38.9%
O=C(NC(=S)N1CCN(c2ncnc3c2cnn3-c2ccccc2)CC1)c1ccc(Br)cc1	104%
Cn1cc(Nc2ncnc(-c3ccc(N4CCCC4)c(C#N)c3)n2)cn1	42.6%
